Data on 29 compounds can be found in PubChem BioAssay (EPA / NIEHS).

Inconclusive results are not listed. Calls of active or inactive are those of the source. Rule for the calls: active = hit-call score of the fitted dose curve at least 0.9, where 1 is the maximum; inconclusive = response in the unintended direction; inactive = score below 0.9.

Assay [1] is described as follows: Tanguay_ZF_120hpf_SNOU_legacy: (Legacy) Oregon State University Tanguay Lab 120 Hour Post-fertilization zebrafish Assay for Snout Malformation (AID 2283637). The method, boiled down: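 Snout malformation read as a yes/no call on brightfield images of 120 hpf larvae (Tropical 5D strain). Static exposure began at 6 hpf on dechorionated embryos in 0.64% DMSO, with gain of signal analysed versus DMSO controls.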

A short description of assay [2]: Tanguay_ZF_120hpf_JAW_legacy: (Legacy) Oregon State University Tanguay Lab 120 Hour Post-fertilization zebrafish Assay for Jaw Malformation (AID 2283638).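 For AC50: active means more embryos with jaw malformation than DMSO controls.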 The gist of the method: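 Wild-type 5D embryos, chorion removed at 4 hpf, dosed singly from 6 hpf; 28C static, sealed, foil-covered, to 120 hpf. Endpoint: jaw defect yes/no (brightfield); mortality excludes scoring.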

The nature of assay [3]: Tanguay_ZF_120hpf_OTIC_legacy: (Legacy) Oregon State University Tanguay Lab 120 Hour Post-fertilization zebrafish Assay for Otic Vesicle Malformation (AID 2283639). The method, boiled down: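 Tropical 5D wild-type zebrafish embryos were exposed statically in sealed, foil-covered plates at 28C until 120 hpf, with 0.64% (vol/vol) DMSO final. Otic vesicle malformation was scored present/absent by brightfield microscopy, with DMSO as baseline.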

The nature of assay [4]: Tanguay_ZF_120hpf_SOMI_legacy: (Legacy) Oregon State University Tanguay Lab 120 Hour Post-fertilization zebrafish Assay for Somite Malformation (AID 2283647). The gist of the method:
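Somitogenesis defects are recorded as binary calls in whole larvae at 120 hpf after continuous static chemical exposure starting at 6 hpf in dechorionated 5D embryos. DMSO serves as negative control and baseline.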

Assay [5] can be described thus: Tanguay_ZF_120hpf_CIRC_legacy: (Legacy) Oregon State University Tanguay Lab 120 Hour Post-fertilization zebrafish Assay for Circulatory Malformation (AID 2283651). The method, boiled down: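 Tropical 5D wild-type embryos, dechorionated with pronase at 4 hpf, were placed singly in wells at 6 hpf and exposed statically at 28C to 120 hpf (0.64% DMSO final). Circulatory malformation was scored present/absent by brightfield microscopy.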

Assay [6] can be described thus: Tanguay_ZF_120hpf_PE_legacy: (Legacy) Oregon State University Tanguay Lab 120 Hour Post-fertilization zebrafish Assay for Pericardial Edema (AID 2283640).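 For AC50: potency for increased incidence of pericardial edema versus DMSO baseline.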 The method, boiled down: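 Zebrafish larvae are exposed from early development to 120 hpf at 28C, with 0.64% DMSO final. Each surviving larva receives a yes/no pericardial edema call by brightfield imaging, analysed relative to the DMSO baseline.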

Assay [7] in a line: Tanguay_ZF_120hpf_BRAI_legacy: (Legacy) Oregon State University Tanguay Lab 120 Hour Post-fertilization zebrafish Assay for Brain Malformation (AID 2283641). The method, boiled down: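 Static exposure of staged wild-type embryos until 120 hpf, kept at 28C with light excluded and final DMSO of 0.64% (vol/vol). Presence or absence of brain malformation was noted under brightfield; mortality precluded scoring.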

Assay [8] can be described thus: Tanguay_ZF_120hpf_CFIN_legacy: (Legacy) Oregon State University Tanguay Lab 120 Hour Post-fertilization zebrafish Assay for Caudal Fin Malformation (AID 2283649). The method, boiled down:
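Single dechorionated 5D wild-type embryos are dosed at 6 hpf (final DMSO 0.64%) and held statically at 28C. Caudal fin malformation is recorded as present or absent at 120 hpf under brightfield, excluding dead embryos.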

Assay [9] is described as follows: Tanguay_ZF_120hpf_PIG_legacy: (Legacy) Oregon State University Tanguay Lab 120 Hour Post-fertilization zebrafish Assay for Pigmentation Malformation (AID 2283650). The gist of the method: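 Pronase dechorionation at 4 hpf; embryos plated at 6 hpf, one per well; static exposure, sealed and foil-covered, 28C, to 120 hpf; pigmentation read by brightfield, binary; DMSO 0.64% baseline, 5uM trimethyltin chloride positive control.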

Assay [10] is described as follows: Tanguay_ZF_120hpf_PFIN_legacy: (Legacy) Oregon State University Tanguay Lab 120 Hour Post-fertilization zebrafish Assay for Pectoral Fin Malformation (AID 2283648).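 Note: each larva judged yes or no for fin defect by brightfield with dead larvae skipped.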 The gist of the method: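 5D WT zebrafish; pronase dechorionation 4 hpf; 1 embryo/well at 6 hpf; static exposure to 120 hpf, 28C, sealed, foil-covered; final DMSO 0.64% v/v; 5 uM trimethyltin chloride positive control; fin defect scored yes/no.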

As to `CCC(=C(c1ccc(O)cc1)c1ccc(OCCN(C)C)cc1)c1ccccc1`, the compound was classed as inactive in [1], in assay [2], in [3], in assay [4] and in assay [5].
For the compound `CC(C)(C)c1cc(C(C)(C)C)c(O)c(C(C)(C)C)c1`, the call in assay [1], in assay [2], in assay [6], in [7], in assay [8] and in assay [9] was inactive. Further, in assay [5], the call was inactive.
Consider `COCC(C)OCC(C)O` (configuration not stated), for which the outcome in assay [1], in [2], in assay [3], in [6], in assay [7] and in assay [4] was inactive. For the same compound, the result in [10] and in assay [5] was inactive.
On to `CCCCCCCCC(=O)O`, for which the call in [1], in assay [2], in [3], in [6], in assay [7] and in [4] was inactive. Moreover, the result in [8], in assay [9] and in assay [5] was inactive.
Take `NC(=O)N1C(=O)C(C(=O)c2cc(Cl)cs2)c2cc(F)c(Cl)cc21` (configuration not stated): the compound was classed as inactive in assay [2], in [3], in assay [6], in assay [7], in assay [4] and in [8]. Further, the call in assay [9] and in assay [5] was inactive.
Take `CC(C)(C)CC(C)(C)c1ccc(O)c(-n2nc3ccccc3n2)c1`: the compound was classed as inactive in assay [1], in assay [2], in assay [3], in [6], in [7] and in assay [4]. In addition, the compound was classed as inactive in [8], in [9] and in assay [5].
With `CN1CCC[C@H]1c1cccnc1`, the compound was classed as inactive in assay [1], in assay [2], in assay [3], in assay [6], in [7] and in assay [4]. Also, the compound was classed as inactive in assay [10], in assay [8] and in assay [9].
For the compound `O=[N+]([O-])c1ccc(O)cc1`, the result in assay [1], in assay [2], in assay [3], in [6], in assay [7] and in assay [4] was inactive. Also, the compound was classed as inactive in assay [8], in assay [9] and in [5].
On to `CC[C@H](C)[C@@H](C(=O)O)n1sc2ccccc2c1=O`, for which the call in assay [2], in assay [3], in assay [6], in [7], in assay [4] and in assay [10] was inactive. The compound was called inactive in assay [8], in assay [9] and in assay [5].
Consider `c1ccc2c(c1)ccc1ccccc12`, for which the result in assay [1], in [2], in assay [6], in [7], in [8] and in assay [9] was inactive. In assay [5], the compound was called inactive.
Take `CCCCC(CC)COC(=O)CCCCC(=O)OCc1ccccc1` (configuration not stated): the compound was classed as inactive in [1], in assay [2], in [3], in assay [6], in assay [7] and in assay [4]. For the same compound, the compound was called inactive in assay [10], in [8] and in assay [5].
Consider `CCC(C)(C)C1CCC(O)CC1` (configuration not stated), for which the compound was called inactive in assay [2], in [3], in assay [6], in [7], in [4] and in assay [8]. Besides, the compound was classed as inactive in assay [9].
In the case of `O=C(O)Cc1cc(I)c(Oc2cc(I)c(O)c(I)c2)c(I)c1`, the AC50 in assay [2] was 0.00848 µM (active); in [7], 0.00612 µM (active); in [9], 0.0192 µM (active). Besides, the call in assay [3], in [6], in assay [4], in assay [10], in [8] and in [5] was inactive.
On to `CCCOC(=O)c1ccc(O)cc1`, for which the AC50 in assay [2] is 10 µM (active); in assay [3] it was 40 µM (active); in assay [6], 11 µM (active); in assay [7], 41.4 µM (active); in [4], 33.3 µM (active); in [8] it was 75.8 µM (active). For the same compound, the AC50 in assay [9] was 49.1 µM (active); in [5] it was 40.1 µM (active).
In the case of `CC(=O)CC(C)(C)O`, the result in [1], in assay [2], in assay [3], in [6], in [7] and in [4] was inactive. Also, the compound was classed as inactive in assay [8], in [9] and in assay [5].
Turning to `Nc1cccc2c(N)cccc12`, the call in assay [2], in assay [3], in assay [6], in assay [7], in assay [4] and in assay [8] was inactive. Further, in [9], the call was inactive.
In the case of `CC(C)(C)c1cccc(C(C)(C)C)c1O`, the call in [1], in [2], in assay [3], in assay [6], in assay [7] and in assay [4] was inactive. Besides, the call in [9] and in [5] was inactive.
With `ClC1=C(Cl)C(Cl)(Cl)C(Cl)=C1Cl`, the outcome in [2], in assay [3], in assay [6], in assay [7], in assay [4] and in assay [8] was inactive. Besides, in [9], the call was inactive.
As to `CN(C)C=O`, the result in assay [1], in assay [2], in [3], in assay [7], in assay [4] and in assay [8] was inactive. Moreover, the result in assay [9] and in [5] was inactive.
As to `COCC(C)O` (configuration not stated), the result in assay [1], in assay [2], in [3], in [6], in assay [7] and in assay [4] was inactive. Moreover, the call in assay [9] was inactive.
For `CC(C)(C)c1ccc(O)c(C(C)(C)C)c1`, the compound was classed as inactive in assay [2], in assay [3], in [6], in [7], in assay [4] and in assay [10]. In addition, the outcome in [8], in assay [9] and in assay [5] was inactive.
Regarding `Cc1cc(C)c(O)c(C)c1`, the call in assay [1], in assay [2], in [3], in assay [6], in assay [4] and in assay [8] was inactive. Moreover, the compound was called inactive in assay [9].
`CCCCCCCCOC(=O)CCCCCCCCC(=O)OCCCCCCCC`: the compound was classed as inactive in assay [2], in assay [3], in assay [6], in [7], in assay [4] and in [10]. For the same compound, the compound was classed as inactive in [8] and in [9].
Consider `C#C[C@]1(O)CC[C@H]2[C@@H]3CCC4=CC(=O)CC[C@@H]4[C@H]3CC[C@@]21C`, for which the call in [1], in [2], in assay [3], in [6], in [8] and in assay [9] was inactive.
`C[C@@H]1C[C@H]2[C@@H]3CCC4=CC(=O)C=C[C@]4(C)[C@@]3(F)[C@@H](O)C[C@]2(C)[C@@]1(O)C(=O)COP(=O)(O)O`: the call in assay [1], in assay [2], in assay [3], in assay [6], in assay [7] and in assay [4] was inactive. The result in assay [8], in [9] and in [5] was inactive.
Regarding `CCOC(=O)CC(O)(CC(=O)OCC)C(=O)OCC`, the compound was called inactive in assay [2], in assay [3], in assay [6], in assay [7], in [4] and in [10]. Also, the call in [9] and in [5] was inactive.
As to `OC1CCCCC1`, the outcome in [1], in assay [2], in [3], in [6], in assay [7] and in assay [4] was inactive. Also, the compound was classed as inactive in assay [10], in assay [8] and in assay [9].
For `COC(=O)CCCCC(=O)OC`, the outcome in assay [2], in [3], in [6], in assay [7], in assay [4] and in assay [10] was inactive. For the same compound, the call in [8], in assay [9] and in assay [5] was inactive.
For the compound `CCCCOCCO`, the outcome in assay [1], in [2], in assay [6], in assay [7], in assay [4] and in assay [8] was inactive. Besides, the compound was called inactive in [9] and in [5].

A word on the AC50: it is the concentration giving half of the maximal activity seen.
